Where a chain is given by its changes, count along the chain named.

The target in one assay is T1, SALL4 ZFC4 WT (HT-SELEX) (Mus musculus, UniProt Q8BX22 870-940).
T1 sequence: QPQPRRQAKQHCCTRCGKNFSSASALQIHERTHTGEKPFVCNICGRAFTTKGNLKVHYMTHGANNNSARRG
As to the kind of experiment: HT-SELEX; high values mean tight binding. Conditions: protein: recombinant; vector His6-GST; dsDNA, one strand shown. Summed up:
(§1)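 Binding signal is defined as the fold change of each canonical k-mer's read fraction versus the initial random library. Selections used 1 µg of purified recombinant mouse SALL4 zinc finger cluster 4 (residues 870–940) with library DNA (1.5 µg first cycle, 200 ng later) in 100 µl of 10 mM Tris–HCl pH 7.5, 50 mM NaCl, poly(dI-dC) and DTT, for 10 min at room temperature, followed by Ni2+ bead capture, washing and PCR. Up to 6 such cycles were run in triplicate before MiSeq sequencing and 6-mer scanning.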
Turning to GTGAGA, the binding signal was 0.859 ± 0.0299 fold-change vs cycle 0.
Take GCTTTA: the binding signal is 0.998 ± 0.0694 fold-change vs cycle 0.
Take GGAAGA: the binding signal was 0.939 ± 0.0256 fold-change vs cycle 0.
Take ACAAAC: the binding signal is 1.07 ± 0.057 fold-change vs cycle 0.
Regarding GACGAA, the binding signal turned out to be 0.609 ± 0.00641 fold-change vs cycle 0.
With ACCCTG, the binding signal was 0.474 ± 0.0232 fold-change vs cycle 0.
As to ATAGCA, the binding signal turned out to be 1.2 ± 0.0655 fold-change vs cycle 0.
As for ACCAAT, the binding signal was 1.25 ± 0.0373 fold-change vs cycle 0.
Turning to CCAATA, the binding signal was 1.24 ± 0.0729 fold-change vs cycle 0.
Same read-out and setting: the value for GTCTTA was 1.27 ± 0.0474 fold-change vs cycle 0.
On to GTGAAA, for which the binding signal was found to be 1.16 ± 0.0303 fold-change vs cycle 0.
As for GAGAGA, the binding signal worked out at 0.898 ± 0.0151 fold-change vs cycle 0.
In the case of GACTAA, the binding signal stood at 1.21 ± 0.0577 fold-change vs cycle 0.
As for CACCAG, the binding signal was found to be 0.43 ± 0.0196 fold-change vs cycle 0.
In the case of AGTAAC, the binding signal amounted to 1.458 ± 0.009 fold-change vs cycle 0.
On to ATCCTG, for which the binding signal stood at 0.879 ± 0.0324 fold-change vs cycle 0.
The same measure, in the same setting: as for CAAATG, the figure is 1.063 ± 0.0102 fold-change vs cycle 0; as for CCAGTC, 0.437 ± 0.0378 fold-change vs cycle 0; as for TAAGAA, 2.2 ± 0.0931 fold-change vs cycle 0.
The same measure, in the same setting: as for AAACCT, the figure is 1.23 ± 0.0691 fold-change vs cycle 0; as for CATACA, 1.36 ± 0.0385 fold-change vs cycle 0; as for ATTTGG, 1.02 ± 0.0576 fold-change vs cycle 0.
Turning to CTATCA, the binding signal was found to be 1.36 ± 0.0524 fold-change vs cycle 0.
For CAGGAA, the binding signal is 0.785 ± 0.0392 fold-change vs cycle 0.
Turning to AAAACT, the binding signal was 1.7 ± 0.107 fold-change vs cycle 0.
Still for that read-out and setting: the value for CCGAAA was 0.495 ± 0.0231 fold-change vs cycle 0; that for CAGATA was 1.33 ± 0.0697 fold-change vs cycle 0; that for GTGACA was 0.691 ± 0.0164 fold-change vs cycle 0.
Still for that read-out and setting: as for ATTCCC, the figure is 0.877 ± 0.0328 fold-change vs cycle 0; as for CATAGA, 1.37 ± 0.0454 fold-change vs cycle 0; as for GGACCA, 0.389 ± 0.0179 fold-change vs cycle 0.
Regarding TCATCA, the binding signal turned out to be 1.46 ± 0.0322 fold-change vs cycle 0.
Consider GTGATA, for which the binding signal came to 1.42 ± 0.0582 fold-change vs cycle 0.
The same measure, in the same setting: as for CTCAAA, the figure is 1.09 ± 0.0723 fold-change vs cycle 0; as for ACTCCA, 0.896 ± 0.0264 fold-change vs cycle 0.
ATGGAG: the binding signal was 0.932 ± 0.0365 fold-change vs cycle 0.
ACTGAG: the binding signal turned out to be 0.855 ± 0.0344 fold-change vs cycle 0.
Take AAATCC: the binding signal came out at 1.19 ± 0.0372 fold-change vs cycle 0.
On to ACGAAA, for which the binding signal amounted to 1.04 ± 0.0604 fold-change vs cycle 0.
With ATATCC, the binding signal was determined as 1.52 ± 0.0519 fold-change vs cycle 0.

In another assay the target is T2, SALL4 ZFC4 R900W (HT-SELEX) (Mus musculus, UniProt Q8BX22 870-940, R900W).
T2 sequence: T1 sequence with R31W
The experiment in a line: HT-SELEX; high values mean tight binding. The settings on record: protein: recombinant; vector His6-GST; dsDNA, one strand shown. Summed up: as §1
GTGAGA: the binding signal worked out at 0.971 ± 0.0233 fold-change vs cycle 0.
As for GACGAA, the binding signal came out at 0.72 ± 0.0219 fold-change vs cycle 0.
Consider ACCCTG, for which the binding signal is 0.563 ± 0.034 fold-change vs cycle 0.
On to GTCTTA, for which the binding signal is 1.39 ± 0.0618 fold-change vs cycle 0.
Regarding GTGAAA, the binding signal worked out at 1.27 ± 0.0355 fold-change vs cycle 0.
Still for that read-out and setting: as for GACTAA, the figure is 1.39 ± 0.093 fold-change vs cycle 0; as for CACCAG, 0.526 ± 0.014 fold-change vs cycle 0.
Consider AGTAAC, for which the binding signal amounted to 1.62 ± 0.0372 fold-change vs cycle 0.
Consider CCAGTC, for which the binding signal amounted to 0.533 ± 0.0426 fold-change vs cycle 0.
As for CATACA, the binding signal is 1.37 ± 0.0315 fold-change vs cycle 0.
In the case of CTATCA, the binding signal was 1.47 ± 0.0491 fold-change vs cycle 0.
On to CAGGAA, for which the binding signal is 0.921 ± 0.0224 fold-change vs cycle 0.
On the same count and under the same terms, the value for CCGAAA was 0.559 ± 0.0265 fold-change vs cycle 0; that for GTGACA was 0.813 ± 0.0124 fold-change vs cycle 0.
As to ATTCCC, the binding signal amounted to 0.943 ± 0.055 fold-change vs cycle 0.
Turning to GGACCA, the binding signal is 0.466 ± 0.011 fold-change vs cycle 0.
Consider TCATCA, for which the binding signal amounted to 1.56 ± 0.0457 fold-change vs cycle 0.
For the sequence GTGATA, the binding signal worked out at 1.47 ± 0.0649 fold-change vs cycle 0.
The same measure, in the same setting: the value for AAATCC was 1.27 ± 0.0238 fold-change vs cycle 0; that for ATATCC was 1.43 ± 0.0827 fold-change vs cycle 0.

A further assay concerns the target T3, SALL4 ZFC4 G921D (HT-SELEX) (Mus musculus, UniProt Q8BX22 870-940, G921D).
T3 sequence: T1 sequence with G52D
The experiment in a line: HT-SELEX; high values mean tight binding. Conditions: protein: recombinant; vector His6-GST; dsDNA, one strand shown. The method in brief:
as §1
With GTGAGA, the binding signal is 0.986 ± 0.0119 fold-change vs cycle 0.
On the same count and under the same terms, the value for GCTTTA was 1.11 ± 0.0337 fold-change vs cycle 0; that for GGAAGA was 1.12 ± 0.0151 fold-change vs cycle 0; that for ACAAAC was 1.23 ± 0.0372 fold-change vs cycle 0.
In the case of GACGAA, the binding signal amounted to 0.7905 ± 0.00753 fold-change vs cycle 0.
ACCCTG: the binding signal turned out to be 0.648 ± 0.0451 fold-change vs cycle 0.
On to ATAGCA, for which the binding signal is 1.23 ± 0.0807 fold-change vs cycle 0.
For the sequence ACCAAT, the binding signal was 1.33 ± 0.0543 fold-change vs cycle 0.
On the same count and under the same terms, the value for CCAATA was 1.22 ± 0.0438 fold-change vs cycle 0; that for GTCTTA was 1.35 ± 0.0901 fold-change vs cycle 0; that for GTGAAA was 1.19 ± 0.0481 fold-change vs cycle 0.
The same measure, in the same setting: the value for GAGAGA was 1.06 ± 0.0177 fold-change vs cycle 0; that for GACTAA was 1.3 ± 0.0798 fold-change vs cycle 0; that for CACCAG was 0.606 ± 0.0242 fold-change vs cycle 0.
Regarding AGTAAC, the binding signal is 1.49 ± 0.109 fold-change vs cycle 0.
Consider ATCCTG, for which the binding signal amounted to 1.02 ± 0.0414 fold-change vs cycle 0.
In the case of CAAATG, the binding signal worked out at 1.17 ± 0.0276 fold-change vs cycle 0.
On to CCAGTC, for which the binding signal amounted to 0.62 ± 0.0337 fold-change vs cycle 0.
Take TAAGAA: the binding signal amounted to 1.87 ± 0.231 fold-change vs cycle 0.
In the case of AAACCT, the binding signal came out at 1.34 ± 0.0704 fold-change vs cycle 0.
Consider CATACA, for which the binding signal is 1.32 ± 0.0664 fold-change vs cycle 0.
Still for that read-out and setting: as for ATTTGG, the figure is 1.1 ± 0.038 fold-change vs cycle 0.
As for CTATCA, the binding signal was 1.41 ± 0.0867 fold-change vs cycle 0.
Same read-out and setting: as for CAGGAA, the figure is 0.918 ± 0.0252 fold-change vs cycle 0; as for AAAACT, 1.57 ± 0.146 fold-change vs cycle 0.
On to CCGAAA, for which the binding signal was 0.66 ± 0.0717 fold-change vs cycle 0.
Same read-out and setting: as for CAGATA, the figure is 1.29 ± 0.0843 fold-change vs cycle 0.
As for GTGACA, the binding signal came to 0.852 ± 0.0256 fold-change vs cycle 0.
As to ATTCCC, the binding signal stood at 0.984 ± 0.0201 fold-change vs cycle 0.
For the sequence CATAGA, the binding signal worked out at 1.34 ± 0.0648 fold-change vs cycle 0.
Still for that read-out and setting: as for GGACCA, the figure is 0.557 ± 0.0733 fold-change vs cycle 0; as for TCATCA, 1.49 ± 0.0698 fold-change vs cycle 0; as for GTGATA, 1.39 ± 0.0928 fold-change vs cycle 0.
Same read-out and setting: the value for CTCAAA was 1.2 ± 0.0463 fold-change vs cycle 0; that for ACTCCA was 1.03 ± 0.0296 fold-change vs cycle 0; that for ATGGAG was 1.04 ± 0.0381 fold-change vs cycle 0.
Consider ACTGAG, for which the binding signal was determined as 1.01 ± 0.0137 fold-change vs cycle 0.
Take AAATCC: the binding signal turned out to be 1.24 ± 0.0539 fold-change vs cycle 0.
In the case of ACGAAA, the binding signal was 1.11 ± 0.0388 fold-change vs cycle 0.
On the same count and under the same terms, as for ATATCC, the figure is 1.37 ± 0.0764 fold-change vs cycle 0.

For the origin of these results see publication PMC9838217, “Structure of SALL4 zinc finger domain reveals link between AT-rich DNA binding and Okihiro syndrome”.
